Experimental data reported in PubChem BioAssay AID2284135 (EPA ToxCast).
Results filed as inconclusive are left out. Calls of active or inactive are those of the source. Rule for the calls: active = hit-call score of the fitted dose curve at least 0.9, where 1 is the maximum; inconclusive = response in the unintended direction; inactive = score below 0.9.

Each molecule was assayed against cAMP-dependent protein kinase catalytic subunit alpha (Homo sapiens) (UniProt P17612) (assay: ERF_TW_ENZ_hPRKACA: Eurofins (ERF) Enzymatic Radiometric [10 uM ATP] LeadHunter Assay for human PKA AGC Kinase).
Method: ERF_TW_ENZ_hPRKACA is a biochemical, single-readout assay that uses extracted gene-proteins in a cell-free assay. Measurements were taken 0.25 hour after chemical dosing in a 96-well plate. See PKA Human AGC Kinase Enzymatic Radiometric Assay [10 uM ATP], Panlabs.ERF_TW_ENZ_hPRKACA is an assay component calculated from the ERF_TW_ENZ_hPRKACA assay. It is designed to measure enzyme activity using a type of enzyme reporter as detected by scintillation counting with radiometry technology.Data from the assay component ERF_TW_ENZ_hPRKACA was analyzed at the assay endpoint, ERF_TW_ENZ_hPRKACA, in the positive analysis fitting direction relative to DMSO as the negative control and baseline of activity. Using a type of enzyme reporter, loss-of-signal activity can be used to understand changes in enzymatic activity as they relate to gene PRKACA. To generalize the intended target to other relatable targets, this assay endpoint is annotated to the kinase intended target family, where the subfamily is serine/threonine kinase.
Human protein kinase PKA expressed in E. coli. is used. Test compound and/or vehicle is preincubated with 23 ng/ml enzyme in modified MOPS buffer pH 7.2 at 37C for 15 minutes. The reaction is initiated by addition of 0.5 uM PKA substrate peptide, 10 uM ATP and 0.25 uCi [gamma32P]ATP for another 15 minute incubation period and terminated by further addition of 3 % H3PO4. An aliquot is removed to a 96 well multiscreen, washed with H3PO4 solution, dried and counted to determine the amount of 32P- PKA substrate peptide formed. Compounds are screened at 10 uM.Test Sample Requirements: Minimum for 1) Screen: 25 ul of 10 mM stock -OR- 1 mg (pre-weighed). 2) Dose Response: 60 ul of 10 mM stock -OR- 1 mg (pre-weighed).

AC50, active:
COc1cc(CCC(=O)CC(=O)CCc2ccc(O)c(OC)c2)ccc1O 3.01 µM
O=C(/C=C/c1ccc(O)cc1)CC(=O)/C=C/c1ccc(O)cc1 2.19 µM
COc1cc(/C=C/C(=O)CC(=O)/C=C/c2ccc(O)c(OC)c2)ccc1O 2.97 µM
